Assay [1] deals with G protein-coupled receptor kinase 5 (Homo sapiens) (UniProt P34947). The settings on record: at 1 µM.
Assay [2] has as its target Vascular endothelial growth factor receptor 3 (Homo sapiens) (UniProt P35916). Particulars: at 10 µM.
The target in assay [3] is Macrophage colony-stimulating factor 1 receptor (Homo sapiens) (UniProt P07333). Particulars: at 1 µM.
For assay [4] the target is unchanged. The settings on record: at 10 µM.
Assay [5] deals with Tyrosine-protein kinase Fyn (Homo sapiens) (UniProt P06241). The settings on record: at 1 µM.
Assay [6] has the same target. The settings on record: at 10 µM.
Assay [7] has as its target T1, Mitogen-activated protein kinase kinase kinase kinase 2 (Homo sapiens) (UniProt Q12851).
T1 sequence (whole entry): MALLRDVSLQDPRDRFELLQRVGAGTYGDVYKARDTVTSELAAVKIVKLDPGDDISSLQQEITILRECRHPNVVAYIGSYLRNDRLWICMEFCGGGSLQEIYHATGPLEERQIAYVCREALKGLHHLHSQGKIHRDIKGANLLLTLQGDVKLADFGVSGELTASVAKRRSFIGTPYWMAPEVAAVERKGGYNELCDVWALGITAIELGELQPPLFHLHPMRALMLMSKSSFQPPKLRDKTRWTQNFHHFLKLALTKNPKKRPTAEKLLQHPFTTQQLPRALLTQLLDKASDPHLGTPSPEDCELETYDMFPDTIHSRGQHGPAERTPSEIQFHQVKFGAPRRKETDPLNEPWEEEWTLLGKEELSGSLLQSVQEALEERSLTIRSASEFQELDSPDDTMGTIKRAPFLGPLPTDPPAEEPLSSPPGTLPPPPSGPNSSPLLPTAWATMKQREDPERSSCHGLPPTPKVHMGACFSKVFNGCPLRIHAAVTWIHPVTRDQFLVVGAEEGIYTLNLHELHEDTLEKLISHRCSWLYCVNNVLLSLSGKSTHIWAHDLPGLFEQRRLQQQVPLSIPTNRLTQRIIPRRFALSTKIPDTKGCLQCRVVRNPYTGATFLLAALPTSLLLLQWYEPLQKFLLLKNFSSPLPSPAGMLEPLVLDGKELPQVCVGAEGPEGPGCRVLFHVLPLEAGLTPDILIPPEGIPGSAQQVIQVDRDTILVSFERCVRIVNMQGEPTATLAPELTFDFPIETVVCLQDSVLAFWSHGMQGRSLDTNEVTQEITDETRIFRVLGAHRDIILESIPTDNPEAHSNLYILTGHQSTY
Particulars: at 1 µM.

Assay [8] concerns the target T1, Mitogen-activated protein kinase kinase kinase kinase 2 (Homo sapiens). Particulars: at 10 µM.
In assay [9] the target is G protein-coupled receptor kinase 5 (Homo sapiens) (UniProt P34947). The settings on record: at 10 µM.
In assay [10] the target is G protein-coupled receptor kinase 6 (Homo sapiens) (UniProt P43250). Particulars: at 1 µM.
Assay [11] shares this target. Particulars: at 10 µM.
Assay [12] has as its target T2, Rhodopsin kinase GRK7 (Homo sapiens) (UniProt Q8WTQ7).
T2 sequence (whole entry): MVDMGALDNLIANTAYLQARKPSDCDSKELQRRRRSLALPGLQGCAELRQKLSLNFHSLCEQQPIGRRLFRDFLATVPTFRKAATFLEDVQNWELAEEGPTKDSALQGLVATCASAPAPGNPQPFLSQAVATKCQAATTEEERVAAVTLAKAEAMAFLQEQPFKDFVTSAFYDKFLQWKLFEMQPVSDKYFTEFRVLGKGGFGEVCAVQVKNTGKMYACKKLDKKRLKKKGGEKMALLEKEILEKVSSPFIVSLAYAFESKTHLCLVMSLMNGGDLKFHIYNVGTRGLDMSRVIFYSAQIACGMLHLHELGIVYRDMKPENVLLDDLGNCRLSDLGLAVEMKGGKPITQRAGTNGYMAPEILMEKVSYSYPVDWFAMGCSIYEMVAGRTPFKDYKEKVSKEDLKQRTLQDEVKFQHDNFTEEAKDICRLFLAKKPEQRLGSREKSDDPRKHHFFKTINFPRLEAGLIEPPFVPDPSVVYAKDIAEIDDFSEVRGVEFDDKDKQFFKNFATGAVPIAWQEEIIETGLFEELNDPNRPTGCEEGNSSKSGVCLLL
Particulars: at 1 µM.

For assay [13], the target named is T2, Rhodopsin kinase GRK7 (Homo sapiens). Particulars: at 10 µM.
In assay [14] the target is Glycogen synthase kinase-3 alpha (Homo sapiens) (UniProt P49840). The settings on record: at 1 µM.
The target is the same in assay [15]. Particulars: at 10 µM.
Assay [16] concerns the target Glycogen synthase kinase-3 beta (Homo sapiens) (UniProt P49841). Particulars: at 10 µM.
The target of assay [17] is Homeodomain-interacting protein kinase 1 (Homo sapiens) (UniProt Q86Z02). Particulars: at 1 µM.
The target is the same in assay [18]. Particulars: at 10 µM.
Assay [19] concerns the target Homeodomain-interacting protein kinase 2 (Homo sapiens) (UniProt Q9H2X6). Particulars: at 1 µM.

Chain of G protein-coupled receptor kinase 6 (Homo sapiens) (P43250 whole entry, looked up): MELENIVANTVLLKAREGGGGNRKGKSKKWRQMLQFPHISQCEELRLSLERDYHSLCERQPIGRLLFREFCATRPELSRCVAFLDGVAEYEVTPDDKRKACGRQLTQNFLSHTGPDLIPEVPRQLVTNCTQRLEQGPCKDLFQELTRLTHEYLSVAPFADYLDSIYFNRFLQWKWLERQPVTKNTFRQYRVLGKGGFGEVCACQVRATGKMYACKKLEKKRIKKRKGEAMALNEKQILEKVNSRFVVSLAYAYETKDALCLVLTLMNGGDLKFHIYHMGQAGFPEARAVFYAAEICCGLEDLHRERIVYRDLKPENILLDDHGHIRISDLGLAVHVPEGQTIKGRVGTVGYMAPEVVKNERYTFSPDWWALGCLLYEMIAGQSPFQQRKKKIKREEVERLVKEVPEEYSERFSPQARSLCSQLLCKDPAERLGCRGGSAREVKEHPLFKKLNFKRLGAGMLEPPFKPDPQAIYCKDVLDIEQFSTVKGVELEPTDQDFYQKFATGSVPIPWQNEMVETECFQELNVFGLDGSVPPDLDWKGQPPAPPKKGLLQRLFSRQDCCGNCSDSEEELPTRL
Chain of G protein-coupled receptor kinase 5 (Homo sapiens) (P34947 whole entry, looked up): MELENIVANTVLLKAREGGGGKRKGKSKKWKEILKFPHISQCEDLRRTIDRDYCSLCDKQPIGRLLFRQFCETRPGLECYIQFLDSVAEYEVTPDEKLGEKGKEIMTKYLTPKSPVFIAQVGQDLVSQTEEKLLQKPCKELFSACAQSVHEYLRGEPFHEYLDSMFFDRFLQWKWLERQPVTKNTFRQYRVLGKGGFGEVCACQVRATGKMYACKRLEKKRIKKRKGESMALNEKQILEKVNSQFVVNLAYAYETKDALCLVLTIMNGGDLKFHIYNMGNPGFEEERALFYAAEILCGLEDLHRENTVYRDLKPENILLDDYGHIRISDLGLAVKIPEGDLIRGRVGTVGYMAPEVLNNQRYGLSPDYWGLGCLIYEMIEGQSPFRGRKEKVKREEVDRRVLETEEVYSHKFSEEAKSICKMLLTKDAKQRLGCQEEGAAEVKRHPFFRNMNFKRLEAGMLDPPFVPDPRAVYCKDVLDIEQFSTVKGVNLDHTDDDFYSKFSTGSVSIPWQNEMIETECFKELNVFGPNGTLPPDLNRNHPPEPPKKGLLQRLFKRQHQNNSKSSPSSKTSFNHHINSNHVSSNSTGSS
Chain of Tyrosine-protein kinase Fyn (Homo sapiens) (P06241 2-537 limits assumed): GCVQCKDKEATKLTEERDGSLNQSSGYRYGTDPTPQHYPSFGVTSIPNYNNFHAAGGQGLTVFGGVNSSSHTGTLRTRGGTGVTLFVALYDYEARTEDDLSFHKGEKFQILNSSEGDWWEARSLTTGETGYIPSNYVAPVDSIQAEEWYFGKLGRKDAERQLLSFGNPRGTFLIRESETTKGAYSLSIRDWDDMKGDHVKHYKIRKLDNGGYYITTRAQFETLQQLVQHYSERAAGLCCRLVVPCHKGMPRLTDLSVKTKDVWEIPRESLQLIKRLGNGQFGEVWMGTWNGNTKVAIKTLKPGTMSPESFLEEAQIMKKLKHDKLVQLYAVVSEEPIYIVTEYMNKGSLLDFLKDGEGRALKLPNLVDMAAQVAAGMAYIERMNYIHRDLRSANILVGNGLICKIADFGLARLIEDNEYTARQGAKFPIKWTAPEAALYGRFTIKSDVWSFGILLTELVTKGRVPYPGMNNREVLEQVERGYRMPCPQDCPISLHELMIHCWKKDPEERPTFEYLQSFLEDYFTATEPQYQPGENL
Chain of Glycogen synthase kinase-3 alpha (Homo sapiens) (P49840 2-483 limits assumed): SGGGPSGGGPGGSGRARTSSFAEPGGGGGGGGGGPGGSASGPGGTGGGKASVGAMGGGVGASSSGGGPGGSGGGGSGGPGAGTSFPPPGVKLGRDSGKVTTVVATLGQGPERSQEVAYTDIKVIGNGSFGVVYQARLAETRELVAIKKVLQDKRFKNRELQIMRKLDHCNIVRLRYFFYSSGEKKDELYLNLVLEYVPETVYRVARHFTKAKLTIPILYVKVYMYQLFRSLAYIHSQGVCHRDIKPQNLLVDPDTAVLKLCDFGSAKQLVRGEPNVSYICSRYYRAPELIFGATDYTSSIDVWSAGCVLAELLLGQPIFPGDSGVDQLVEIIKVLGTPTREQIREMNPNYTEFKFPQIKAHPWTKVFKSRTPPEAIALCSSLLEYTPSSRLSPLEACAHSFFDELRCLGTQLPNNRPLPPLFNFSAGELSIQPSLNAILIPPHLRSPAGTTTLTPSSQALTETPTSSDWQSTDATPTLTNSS
Chain of Homeodomain-interacting protein kinase 1 (Homo sapiens) (Q86Z02 whole entry, looked up): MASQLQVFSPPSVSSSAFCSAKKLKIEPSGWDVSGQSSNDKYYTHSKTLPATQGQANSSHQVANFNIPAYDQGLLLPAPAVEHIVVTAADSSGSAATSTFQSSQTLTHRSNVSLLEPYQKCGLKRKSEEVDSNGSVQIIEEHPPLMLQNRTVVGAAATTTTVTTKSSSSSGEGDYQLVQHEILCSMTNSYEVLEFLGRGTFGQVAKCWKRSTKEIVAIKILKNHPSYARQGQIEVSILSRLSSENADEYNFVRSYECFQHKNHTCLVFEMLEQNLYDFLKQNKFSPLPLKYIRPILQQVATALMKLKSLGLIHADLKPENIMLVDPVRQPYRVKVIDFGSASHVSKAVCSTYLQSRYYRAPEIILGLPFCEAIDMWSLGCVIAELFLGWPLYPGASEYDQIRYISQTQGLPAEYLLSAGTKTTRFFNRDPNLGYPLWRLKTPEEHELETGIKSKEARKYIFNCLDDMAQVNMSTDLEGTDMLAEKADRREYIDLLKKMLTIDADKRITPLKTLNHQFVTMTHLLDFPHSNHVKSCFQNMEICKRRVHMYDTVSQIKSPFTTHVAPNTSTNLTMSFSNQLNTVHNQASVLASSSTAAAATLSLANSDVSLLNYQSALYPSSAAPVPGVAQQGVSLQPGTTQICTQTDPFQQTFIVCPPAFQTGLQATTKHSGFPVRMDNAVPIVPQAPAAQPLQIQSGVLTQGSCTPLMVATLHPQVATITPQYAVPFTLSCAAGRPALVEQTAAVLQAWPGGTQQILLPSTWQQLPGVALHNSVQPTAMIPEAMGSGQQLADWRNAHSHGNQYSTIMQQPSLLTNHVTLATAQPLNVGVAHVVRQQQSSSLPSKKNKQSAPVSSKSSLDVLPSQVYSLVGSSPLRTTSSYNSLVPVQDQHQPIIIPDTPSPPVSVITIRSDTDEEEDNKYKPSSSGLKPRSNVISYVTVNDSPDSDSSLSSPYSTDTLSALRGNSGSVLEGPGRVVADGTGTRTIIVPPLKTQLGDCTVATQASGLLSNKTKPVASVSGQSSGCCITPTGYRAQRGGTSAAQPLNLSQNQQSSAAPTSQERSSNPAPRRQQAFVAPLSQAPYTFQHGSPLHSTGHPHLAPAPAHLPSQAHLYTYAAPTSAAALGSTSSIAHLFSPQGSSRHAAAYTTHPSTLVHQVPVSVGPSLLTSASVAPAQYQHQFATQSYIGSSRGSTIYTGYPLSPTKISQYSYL
Chain of Macrophage colony-stimulating factor 1 receptor (Homo sapiens) (P07333 whole entry): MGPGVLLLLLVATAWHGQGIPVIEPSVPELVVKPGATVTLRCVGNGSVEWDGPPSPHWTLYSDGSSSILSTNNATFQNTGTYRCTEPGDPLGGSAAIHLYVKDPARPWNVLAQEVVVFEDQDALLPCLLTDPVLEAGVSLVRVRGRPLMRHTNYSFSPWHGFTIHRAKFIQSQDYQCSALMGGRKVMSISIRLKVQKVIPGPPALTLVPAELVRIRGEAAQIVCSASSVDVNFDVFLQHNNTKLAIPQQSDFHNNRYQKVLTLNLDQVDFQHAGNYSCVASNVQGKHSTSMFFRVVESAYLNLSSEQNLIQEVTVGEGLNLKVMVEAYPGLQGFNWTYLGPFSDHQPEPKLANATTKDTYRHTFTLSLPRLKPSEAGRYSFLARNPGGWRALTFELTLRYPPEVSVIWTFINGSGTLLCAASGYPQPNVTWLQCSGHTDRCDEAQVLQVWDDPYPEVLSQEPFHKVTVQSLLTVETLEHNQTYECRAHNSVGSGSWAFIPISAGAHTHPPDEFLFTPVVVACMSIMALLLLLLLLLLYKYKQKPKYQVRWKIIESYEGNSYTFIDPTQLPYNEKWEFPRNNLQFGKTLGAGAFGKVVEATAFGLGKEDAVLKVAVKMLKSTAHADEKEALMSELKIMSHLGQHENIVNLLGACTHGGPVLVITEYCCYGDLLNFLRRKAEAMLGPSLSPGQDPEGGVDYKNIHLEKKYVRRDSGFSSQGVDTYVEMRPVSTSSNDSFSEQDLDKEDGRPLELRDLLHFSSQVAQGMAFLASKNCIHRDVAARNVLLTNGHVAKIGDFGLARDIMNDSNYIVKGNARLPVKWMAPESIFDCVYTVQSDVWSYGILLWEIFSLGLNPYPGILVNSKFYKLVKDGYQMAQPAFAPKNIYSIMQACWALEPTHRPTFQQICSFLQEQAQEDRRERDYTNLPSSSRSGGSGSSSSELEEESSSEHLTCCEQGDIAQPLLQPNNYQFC
Chain of Glycogen synthase kinase-3 beta (Homo sapiens) (P49841 whole entry, looked up): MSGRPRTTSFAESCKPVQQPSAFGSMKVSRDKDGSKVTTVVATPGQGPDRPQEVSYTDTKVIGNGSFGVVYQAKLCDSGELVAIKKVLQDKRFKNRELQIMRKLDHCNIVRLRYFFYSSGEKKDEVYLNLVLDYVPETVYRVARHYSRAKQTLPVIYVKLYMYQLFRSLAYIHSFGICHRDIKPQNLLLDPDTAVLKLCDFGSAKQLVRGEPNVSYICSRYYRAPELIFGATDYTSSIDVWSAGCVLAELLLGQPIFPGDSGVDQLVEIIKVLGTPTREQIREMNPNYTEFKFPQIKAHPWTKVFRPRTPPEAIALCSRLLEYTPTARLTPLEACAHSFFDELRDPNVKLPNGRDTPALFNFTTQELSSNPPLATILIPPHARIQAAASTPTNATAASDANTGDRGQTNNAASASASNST

Consider `O=C(c1cc2cc(O)ccc2[nH]1)c1cc2cc(O)ccc2[nH]1`, for which the residual activity in assay [1] turned out to be 79%.
For `C[S+]([O-])c1ccc(-c2nc(-c3ccc(F)cc3)c(-c3ccncc3)[nH]2)cc1` (stereo not given), the residual activity in assay [2] was determined as 42%; in [3] it was 109%; in [4], 52%; in [5], 76%; in [6] it was 35%; in [7] it was 104%. Moreover, the residual activity in [8] came to 100%; in [1], 109%; in assay [9], 104%; in [10], 107%; in assay [11], 102%; in assay [12], 109%. Further, the residual activity is 108% in [13]; 86% in [14]; 49% in assay [15]; 34% in assay [16]; 102% in assay [17]; 97% in [18]. For the same compound, in assay [19], the residual activity worked out at 110%.
On to `Cc1ccc(NC2=CC(=O)c3sc(C)nc3C2=O)cc1`, for which the residual activity was 93% in [1] and 96% in assay [10].
On to `CC[n+]1c(/C=C/N(C)c2ccccc2)n(-c2ccccc2)c2ccc(-c3nc4ccccc4s3)cc21`, for which the results for the residual activity in assay [1] and in assay [10] were 108% and 101%, respectively.
Regarding `N#C/C(=C(\N)Sc1ccc(N)cc1)c1ccccc1C(F)(F)F`, the values for the residual activity in assay [1] and in [10] were 97% and 86%, respectively.
For the compound `COc1ccc(C(=O)Nc2sc3c(c2C(N)=O)CCCC3)cc1OC`, the residual activity in [1] was 91%; in [10], 90%.
With `O=C1c2ccccc2-[n+]2ccc3c([nH]c4ccccc43)c21`, the residual activity was 91% in assay [1] and 88% in [10].
Regarding `CCCCc1c(-c2ccc(O)cc2)[nH]c2nccnc12`, the residual activity in assay [1] was 93%; in assay [10], 98%.
For `NC(=O)c1ccc2[nH]c(-c3ccc(Oc4ccc(Cl)cc4)cc3)nc2c1`, the residual activity in [1] and in assay [10] was 93% throughout.
Regarding `COc1ccc(S(=O)(=O)N(CCO)c2ccccc2CN(C)C/C=C/c2ccc(Cl)cc2)cc1`, the residual activity in assay [1] is 97%; in assay [10] it was 91%.
As for `COc1cc2ncnc(Nc3ccc(O)c(Br)c3)c2cc1OC`, the residual activity in assay [1] worked out at 89%; in assay [10] it was 85%.
The corresponding values for `Nc1ncnc2[nH]nc(Nc3ccc(F)cc3)c12` are 103% and 97%.
`CCOc1cc2ncnc(Nc3cccc(Br)c3)c2cc1OCC`: the residual activity in [1] was 97%; in [10], 100%.
As for `c1ccc(-c2n[nH]c3c2oc2ccccc23)cc1`, the residual activity in assay [1] amounted to 91%; in assay [10], 99%.
Take `Nc1n[nH]c2nnc(-c3c(-c4ccccc4)nn4ccccc34)cc12`: the residual activity is 93% in assay [1] and 87% in [10].
Turning to `COc1ccc(OC)c2c(=S)c3ccccc3[nH]c12`, the residual activity in assay [1] came to 94%; in assay [10], 98%.
The like results for `O=C1NC(=O)c2cc(Nc3ccc(F)cc3)c(Nc3ccc(F)cc3)cc21` were, in that order, 104% and 85%.
The like results for `CN(C)c1ccc(/C=C2\C(=O)Nc3ccccc32)cc1` were, in that order, 91% and 97%.
As to `Nc1ncnc2c1c(-c1ccc(Oc3ccccc3)cc1)cn2C1CCCC1`, the residual activity in assay [1] was 103%; in assay [10], 92%.
The corresponding values for `NC(=O)Nc1sc(-c2ccc(F)cc2)cc1C(N)=O` are 93% and 85%.
Regarding `CCC(=O)Nc1ccc2ncnc(Nc3cccc(Br)c3)c2c1`, the residual activity in assay [1] turned out to be 114%; in [10] it was 97%.
`O=C1Nc2cc(Br)ccc2/C1=C1/Nc2ccccc2/C1=N\O`: the residual activity in assay [1] and in assay [10] was 89% each time.
On to `CC(C)n1cnc2c(NCc3ccccc3)nc(NCCCO)nc21`, for which the results for the residual activity in assay [1] and in assay [10] were 101% and 96%, respectively.
As to `CC(=O)c1ccc(N2CCOCC2)cc1O`, the residual activity in assay [1] stood at 105%; in assay [10] it was 95%.
The like results for `O=C1NC(=O)/C(=C/c2ccc3c(c2)OC(F)(F)O3)S1` were, in that order, 92% and 93%.
As for `Ic1cccc(CSc2nnc(-c3ccncc3)o2)c1`, the residual activity in assay [1] and in [10] was 89% in each case.
On to `O=[N+]([O-])c1ccc(-c2nc(-c3ccc(F)cc3)c(-c3ccncc3)[nH]2)cc1`, for which the residual activity in [1] came out at 101%; in assay [10], 102%.
The corresponding values for `COc1cc2ncnc(Nc3ccc(NC(=O)c4ccccc4)cc3)c2cc1OC` are 105% and 111%.
On to `Nc1cccc(-c2cc3c(Oc4cccc(O)c4)ncnc3[nH]2)c1`, for which the residual activity worked out at 92% in [1] and 93% in assay [10].
The corresponding values for `CN(C)CCCn1cc(C2=C(c3c[nH]c4ccccc34)C(=O)NC2=O)c2ccccc21` are 61% and 87%.
On to `CC(C)n1cnc2/c(=N/c3cccc(Cl)c3)nc(NCCO)[nH]c21`, for which the values for the residual activity in assay [1] and in assay [10] were 92% and 90%, respectively.
Turning to `O=C(O)c1ccc2c3c1cccc3c(=O)n1c3ccccc3nc21`, the residual activity in assay [1] was 95%; in assay [10] it was 100%.

For the origin of these results see ChEMBL document CHEMBL2218924, “A broad activity screen in support of a chemogenomic map for kinase signalling research and drug discovery” (Biochem J, 2013).
